Compound activity from PubChem.
This is a sample that favours compounds with a hit; in the whole collection about 3% have one here.
PLK1 PBD inh: PLK1 (human) polo-box domain binding inhibition; P53350; Plk1 PBD binding of FITC phosphopeptide, fluorescence polarization; Potency, µM, for inactives: max response, negative = inhibition, usual class: inhibitors; hit rate 2.8% among 360,000; AID 720504; note: series mostly up to about 57 µM; % is set by controls: 0 for no effect and ±100 for the full control effect; nearly all actives have a fitted effect of over 65% in size
KAT2A inh: inhibitors of human GCN5L2 histone acetyltransferase | GCN5L2 HAT assay, ThioGlo1 CoA-SH fluorescence | Q92830 | hit rate 0.21% among 390,000 | Potency, µM (top dose mostly 58.9 µM), for the others: top-dose activity change, negative = inhibition, most hits filed as inhibitors; note: % is set by controls: 0 for no effect and ±100 for the full control effect
Target sequence (Q92830 whole entry, looked up): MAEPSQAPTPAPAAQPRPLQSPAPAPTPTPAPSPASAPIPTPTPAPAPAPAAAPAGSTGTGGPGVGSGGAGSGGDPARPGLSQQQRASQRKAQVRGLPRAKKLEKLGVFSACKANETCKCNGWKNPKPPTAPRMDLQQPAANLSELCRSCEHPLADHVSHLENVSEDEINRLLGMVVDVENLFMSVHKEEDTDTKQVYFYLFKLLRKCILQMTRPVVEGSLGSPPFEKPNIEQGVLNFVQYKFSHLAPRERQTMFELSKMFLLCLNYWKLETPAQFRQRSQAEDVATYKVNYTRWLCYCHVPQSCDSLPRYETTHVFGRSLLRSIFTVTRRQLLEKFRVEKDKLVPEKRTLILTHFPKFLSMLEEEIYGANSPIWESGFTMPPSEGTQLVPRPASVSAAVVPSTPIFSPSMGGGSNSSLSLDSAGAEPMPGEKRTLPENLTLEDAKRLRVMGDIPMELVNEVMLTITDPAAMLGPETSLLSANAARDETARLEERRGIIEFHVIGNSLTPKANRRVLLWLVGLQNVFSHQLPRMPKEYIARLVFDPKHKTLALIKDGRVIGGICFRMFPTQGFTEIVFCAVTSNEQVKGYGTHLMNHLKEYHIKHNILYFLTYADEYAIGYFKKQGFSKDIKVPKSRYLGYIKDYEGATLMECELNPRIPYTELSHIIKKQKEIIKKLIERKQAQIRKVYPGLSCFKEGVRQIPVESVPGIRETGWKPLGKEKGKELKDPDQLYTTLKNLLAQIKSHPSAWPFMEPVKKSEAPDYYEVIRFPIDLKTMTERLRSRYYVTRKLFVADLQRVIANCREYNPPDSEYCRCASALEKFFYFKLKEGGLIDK
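Compounds, pin-transferred from DMSO stocks, meet 20nM GCN5L2 for 15 min before the reaction begins with H3(1-25) peptide (75uM) and acetyl-CoA (70uM). Thiol-reactive ThioGlo1 reports CoA release over 20 min at room temperature.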
USP1 inh: inhibitors of human USP1/UAF1 deubiquitinase; O94782; recombinant USP1/UAF1, Ub-Rhodamine cleavage fluorescence; Potency, µM (highest dose often 57.1 µM), inactives show top-dose activity change, negative = inhibition, usual class: inhibitors; hit rate 0.23% among 390,000; AID 743255; note: % is set by controls: 0 for no effect and ±100 for the full control effect; nearly all actives have a fitted effect of over 60% in size
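1 nM enzyme complex + cpd, 15 min RT; start with Ub-Rho 150nM final; kinetic fluorescence ex 480/em 540, 6 reads q60 s. Buffer 50mM HEPES pH 7.8, 0.5mM EDTA, 0.1 mg/ml BSA, 1mM TCEP, 0.01% Tween-20.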
PTAP TSG101 blk: blocks PTAP/TSG101 interaction to inhibit HIV-1 budding; Fluorescence polarization, FITC-PTAP peptide / Tsg101 binding; Potency, µM (titrated, usually from 115 µM), for inactives: top-dose activity change, negative = inhibition, usual class: inhibitors; 340,000 tested, under 10 active; AID 493005; active = well fitted inhibition curve with a large enough effect in the main read-out, with a control signal flat, not every such curve was filed as active; inconclusive = small, poorly fitted or top-dose-only effect, or effect the other way, or a change in a side signal; inactive = no such curve, though single readings can be large or run the other way; note: % of control where 0% means no effect
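Steps: Tsg101 binding domain dispensed (10 uM final), compounds pinned in DMSO, FITC-labeled PTAP-motif peptide added (50 nM final); after 20 min binding at room temperature, polarization measured.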
VDR inh: vitamin D3 receptor (human) inhibition. P11473. VDR-SRC2-3 peptide fluorescence polarization, 2 h. Potency, µM, without a hit: max response, negative = inhibition, hits mostly inhibitors. hit rate 0.93% among 400,000. AID 504847; note: % is set by controls: 0 for no effect and ±100 for the full control effect
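After 23 nl compound addition and a short centrifugation, plates sat for 2 hours at ambient temperature; polarization of fluorescence then indicated loss of VDR binding to peptide SRC2-3.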
* marks the source's active call; other numbers are inactive results; ? = inconclusive; nt = not tested or not shown. Unless noted, calls come from the whole dose curve; as a rule, active = well fitted curve in the direction sought with a large enough effect; inconclusive = small, poorly fitted or top-dose-only effect, or another doubt; inactive = no such curve, though single readings can be large; an effect the other way counts as inactive or inconclusive. Potency is the fitted concentration of half-maximal effect.

SMILES	PLK1 PBD inh	KAT2A inh	USP1 inh	PTAP TSG101 blk	VDR inh
Cc1c(C(=O)Nc2cccc(C(F)(F)F)c2)sc2nc3n(c(=O)c12)CCCC3	nt	-13%	?	nt	14%
CCOc1ccc(OCCSc2nc(C)cc(=O)[nH]2)cc1	3.4µM*	-8%	-10%	-2%	-25%
Cc1cccc(-n2nnnc2S(C)(=O)=O)c1	nt	-1%	-13%	nt	?
O=C1NC(=S)NC1=Cc1ccco1	24µM*	nt	?	-8%	28µM*
O=C(CN1C(=O)c2cccc3cccc1c23)Nc1ccc2c(c1)OCO2	-4%	3.5µM*	-8%	-2%	1%
O=c1c2cc([N+](=O)[O-])cc([N+](=O)[O-])c2[nH]n1-c1ccccc1	-9%	-7%	-21%	-6%	-11%
CCC(=O)Nc1ccc(C=C(C(C)=O)C(C)=O)cc1	-13%	-7%	-10%	1%	79µM*
O=c1oc2c3c4c(cc2c(C(F)(F)F)c1CCN1CCOCC1)CCCN4CCC3	33%	-5%	6.3µM*	?	7%
c1ccc(Nc2nc(N3CCCC3)nc(N3CCCC3)n2)cc1	-2%	-8%	-15%	-3%	6%
Cc1ccc(S(=O)(=O)N2CCN(c3nc(-c4cccs4)nc4nc[nH]c34)CC2)cc1	nt	nt	nt	nt	-14%
O=C(O)c1ccc(COc2ccccc2/C=C2\NC(=O)N(Cc3ccccc3)C2=O)cc1	19µM*	-8%	-15%	-8%	-16%
COC(=O)c1ccc(-n2c(C)cc(C(=O)CSc3ccc(NC(C)=O)cc3)c2C)cc1	13µM*	-6%	-2%	-1%	-9%
Cc1cccc(NC(=S)Nn2cnnc2)c1C	?	0%	-9%	2%	?
COc1ccc(Cl)cc1NC(=O)CN(C1CCCCC1)S(C)(=O)=O	30µM*	-18%	-21%	-8%	3%
Cc1cccc(-c2nsc(SCC(=O)NCc3ccco3)n2)c1	21µM*	-1%	-9%	0%	-8%
Cc1ccc(C(=O)Nc2ccc(F)cc2)cc1S(=O)(=O)N1CCOCC1	nt	2%	-20%	nt	0%
COc1ccc(Br)c(Cn2c(C)c(C(=O)NCc3ccc4c(c3)OCCO4)sc2=O)c1	1%	nt	nt	nt	nt
CCCc1noc(-c2ccc(N3CCCCC3)c([N+](=O)[O-])c2)n1	nt	-2%	-6%	nt	9%
CC(=O)Nc1n[nH]c(=S)s1	-14%	nt	-3%	-3%	50µM*
CCOC(=O)c1c(NC(=O)c2ccccc2Cl)sc2c1CCCC2	nt	-5%	?	nt	12%
O=C(NCCCc1ccncc1)C1CCC(=O)N(Cc2cccc(F)c2)C1 (stereo unspecified)	30µM*	-1%	-20%	-5%	?
Cc1ccc(C)c(N2CCN(c3ncnc4c3cnn4-c3ccccc3)CC2)c1	27µM*	-2%	-1%	-7%	?
CC(C)CC(=O)Nc1nc(=S)ss1	17µM*	-9%	-6%	-2%	?
COc1ccc(N2C(=NC(=O)C3CCCCC3)SC3CS(=O)(=O)CC32)c(OC)c1 (stereo unspecified)	12µM*	-21%	-15%	-3%	?
Clc1ccc(Sc2cc(Cl)c(Cl)cc2Cl)cc1	nt	39%	nt	nt	5%
SMILES	PLK1 PBD inh	KAT2A inh	USP1 inh	PTAP TSG101 blk	VDR inh
O=C(CSc1ncn[nH]1)Nc1cc(S(=O)(=O)N2CCCC2)ccc1Cl	30µM*	0%	-20%	-2%	-2%
CCN(CC)S(=O)(=O)c1cccc(-n2c(O)c(C=Nc3ccccc3C(=O)O)c3ccccc3c2=O)c1	24µM*	-16%	?	-6%	-13%
CC(=O)NC(c1ccc(C)cc1)c1cc(Cl)c2cccnc2c1O (stereo unspecified)	-3%	2%	-19%	-1%	19%
CCc1ccc(N2C(=O)N(CC(=O)C(C)(C)C)c3ccccc3S2(=O)=O)cc1	nt	-8%	-18%	nt	4%
O=C(CSc1ccc(C(F)(F)F)cn1)Nc1ccccc1	-4%	-13%	-4%	-2%	-7%
Oc1ccccc1C(=S)N1CCN(C(=S)c2ccccc2O)CC1	24µM*	6%	-14%	-5%	-23%
COc1cccc(N2CCN(C(=O)Cn3ncc4c3-c3ccccc3OC4)CC2)c1	nt	0%	-22%	nt	-1%
CC(=O)NC(=S)NNC(=O)CCc1ccccc1	?	0%	-5%	-1%	-6%
COC(=O)c1ccc(C(=S)N2CCOCC2)cc1	12µM*	0%	4%	0%	-1%
COc1ccccc1N1CCN(C(=O)CN2C(=O)c3ccccc3S2(=O)=O)CC1	1%	-17%	-10%	-2%	-6%
Cc1ccc(C(=O)Nc2cccc(-c3nc4ccccc4o3)c2)c(Cl)c1	nt	-9%	-19%	nt	-5%
C[C@@H](C(=O)N[C@@H](Cc1c[nH]c2ccccc12)C(=O)O)n1nnc2ccccc2c1=O	30µM*	-9%	-20%	-4%	-29%
O=C(Oc1ccc(Br)cc1C(=S)N1CCCC1)c1ccccc1F	27µM*	-6%	-25%	3%	-14%
COc1ccc(C(=O)/C=C2/C(=O)Nc3ccccc32)cc1	-13%	-3%	-16%	-1%	?
Cn1nc([N+](=O)[O-])nc1Sc1cccc2cccnc12	17µM*	-6%	-10%	-2%	-19%
Cc1ccc(C(=O)c2cc([N+](=O)[O-])ccc2N2CC(C)OC(C)C2)cc1 (stereo unspecified)	?	3%	-24%	0%	89µM*
COc1ccc(C(=O)N/N=C/c2ccc(OC)c(COc3ccc(F)cc3)c2)cc1	-7%	-11%	-6%	-3%	-18%
O=C(CNC(=O)c1ccco1)Nc1ccc(Cl)cc1	-9%	-25%	6%	-1%	-7%
c1csc(-c2nn3c(C4COc5ccccc5O4)nnc3s2)c1 (stereo unspecified)	24µM*	-16%	-17%	-9%	?
